Dicer processing = blocks human Dicer maturation of pre-miR-21; AID 1347074; 47,000 compounds, 6% hits; z-score at 25 µM; cat-ELCCA pre-miR-21 Dicer processing, chemiluminescence; active compounds read high; in the data active = z-score above about 3, passing the limit was not always enough;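 note: plate controls were vehicle for no effect and no enzyme for full effect; higher signal means more uncleaved substrate so more Dicer inhibition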
* marks the source's active call; other numbers are inactive results. The entries come from a sample that favours hits as a whole.

SMILES	Dicer processing
COc1ccc(Cc2nnc(SCC(=O)NC(C)C)n2-c2ccc(F)cc2)cc1OC	1.2
CC(=O)c1cnn(-c2cc(C(F)(F)F)cc(C)n2)c1C	1.6
CNc1ncnc(NNC(=O)Nc2ccc(Cl)cc2)c1[N+](=O)[O-]	4.5*
NNC(=O)CSc1nc2cccnc2s1	-0.21
Cc1ccn2c(-c3csc(Nc4ccc(O)cc4)n3)c(C)nc2c1	7.1*
CCOC(=O)c1[nH]c(Cc2[nH]c(C(=O)OCC)c(C)c2C)c(C)c1C	-0.8
O=C1CC(c2cccc(O)c2)Nc2ccc3ccccc3c21 (stereo not drawn)	1.1
O=C(COC(=O)c1ccccc1-c1ccccc1)c1ccccc1	2.1
Cn1ccnc1SCC(=O)Nc1nc2ccccc2s1	-0.98
NNC(=O)c1cc(Br)c[nH]1	0.24
Cn1cnc([N+](=O)[O-])c1Sc1ccccc1C(=O)O	-2
CC(=O)n1nc(N)c([N+](=O)[O-])c1N	2.5
COc1ccc(C2CC(=O)C3=C(C2)Nc2ccccc2NC3c2ccc(OC)cc2)cc1 (stereo not drawn)	4.5*
N#C/C(=C\c1ccc(Cl)cc1Cl)c1cccc(Cl)c1	5
COc1ccc(C2Nn3c(nnc3-c3ccccc3)SC2C(=O)NCC2CCCO2)cc1Cl (stereo not drawn)	6.6*
Cc1ccc(Cn2c(=O)oc3ccccc32)cc1	-0.05
Cc1cc(C)c2c(n1)sc1c(=O)n(/N=C/c3ccccc3Cl)cnc12	-0.41
CC(C)(C)c1csc(-c2ccc(N3CCC(C(F)(F)F)CC3)nc2)n1	-1.4
CCOC(=O)c1c(C)nc2c(c1-c1ccc(Br)cc1)C(=O)CC(C)(C)C2	-5.5
O=S(=O)(NC1CCCc2ccccc21)c1cccs1 (stereo not drawn)	0.04
CC1(C)OC[C@@H]([C@H](O)[C@H](O)[C@H]2COC(C)(C)O2)O1	-0.26
COc1ccc(-c2cc3ccccc3c(=O)o2)cc1	-0.62
Cc1cc(NCCCCO)n2c(nc3ccccc32)c1C#N	0.91
O=C(CSc1nc2c(c(C(F)(F)F)n1)CCc1ccccc1-2)NCCCN1CCOCC1	-0.31
COC(=O)c1cccc(CSc2nnc(C(F)(F)F)n2C)c1	1.6
SMILES	Dicer processing
NC1=NC(=O)CC(C(=O)Nc2ccc(Br)cc2)S1 (stereo not drawn)	-0.33
Cc1noc(/C=C/c2cn(Cc3ccccc3Cl)c3ccccc23)c1[N+](=O)[O-]	1.5
Cc1ccc(NC(=O)CCC(=O)O)cc1	-0.07
C(=C\c1ccccc1)/CSc1nnc(C2CCNCC2)o1	1.7
CCn1cc(Br)c(C(=O)OCC23COC4c5ccccc5OC(C)(CC2C)C4C3C)n1 (stereo not drawn)	1.9
Fc1ccc(NC(=S)NNc2c(Cl)cncc2Cl)cc1	1.5
COc1ccc(CNCc2ccc(SC)cc2)cc1	3.9*
Cc1ccc(C(=O)Nc2cnc3sc(C)nn3c2=O)cc1	4.8*
COc1ccc(OC)c(-c2sccc2CC(=O)O)c1	3.8*
Clc1ccc(-c2csc(Nc3ccccc3)n2)cc1	0.33
CN(C)Cc1c(O)ccc2ccccc12	5.3*
COc1ccc2nc(C)cc(Cl)c2c1	2.7
CC1=C(C(=O)OC2CCCC2)C(c2ccccc2Br)C2=C(CCCC2=O)N1 (stereo not drawn)	0.58
CN(NC(=O)c1ccc(Cl)cc1)c1ncc(Cl)cc1C(F)(F)F	3
CCn1cc(C(=O)O)c(=O)c2cc3c(cc21)OCO3	-0.39
CC(C)(Cc1nc2ccccc2[nH]1)C(=O)O	-1.3
O=C1CC2(CCCC2)C(=O)N1CCCNc1ncc(C(F)(F)F)cc1Cl	-1.1
O=C(Nc1cccc(C(F)(F)F)c1)Nc1ccccc1Sc1ncc([N+](=O)[O-])s1	-2.1
Cn1c(=O)c2[nH]c(N3CCN(Cc4ccccc4)CC3)nc2n(C)c1=O	2.1
COc1ccc(O)c(C2=NN3C(C2)c2cc(Cl)ccc2OC3c2ccncc2)c1 (stereo not drawn)	2.8
CCOC(=O)c1nnn2c1nc(SCc1ccccc1Cl)c1ccccc12	-1.8
CN1C(c2ccccc2)CC(=O)C2(O)CCCCC12 (stereo not drawn)	-1.1
Cn1c(=O)c2c(ncn2CC(=O)N2CCCC2)n(C)c1=O	-0.45
C=CCN1C(=O)C2(/C(=C(/O)c3ccc(C)c(F)c3)C(=O)C(=O)N2CCN(C)C)c2ccccc21 (stereo not drawn)	0.78
C=CCN1C(C(=O)c2ccccc2)=C(OC(=O)COc2ccc(C)cc2)c2ccccc2S1(=O)=O	-0.08
SMILES	Dicer processing
Cc1ccc(C(=O)Nc2cnc3sc4ccccc4n3c2=O)cc1	-0.84
CN(C)c1ccc(C2C3C(=O)N(Cc4ccccc4)C(=O)C3ON2c2ccccc2)cc1 (stereo not drawn)	3.3*
CC(Sc1nnc(-c2cccnc2)o1)C(=O)O (stereo not drawn)	0.72
CCOC(=O)CCCN1C(=O)c2cccc3cccc(c23)C1=O	5.3*
O=S(=O)(CCS(=O)(=O)c1c(F)c(F)cc(F)c1F)c1ccc(Cl)cc1	-0.8
COc1ccc(C2CC(=O)C3=C(C2)Nc2ccccc2NC3c2coc3ccc(Cl)cc3c2=O)cc1 (stereo not drawn)	1.8
CCCCSc1nnc2c(n1)OC(CC)=Nc1ccccc1-2	-0.65
O=[N+]([O-])c1cc(-c2cnc3ccccc3n2)ccc1Sc1ccc(Cl)cc1	-0.9
O=[N+]([O-])c1cc(-c2nc(-c3cc(C(F)(F)F)cc(C(F)(F)F)c3)no2)cs1	1
COc1ccc(C2CC(=O)C3=C(C2)Nc2ccccc2NC3c2ccc(OC)c(O)c2)cc1 (stereo not drawn)	1
CCOC(=O)c1c(C)n(-c2ccc(N(C)C)cc2)c2ccc(O)cc12	6.6*
CCNc1nc(SCC(=O)NC(=O)NC)nc2sc3c(c12)CCN(C)C3	-1.6
CCCCCOC(=O)C1=C(C)NC2=C(C(=O)CCC2)C1c1ccc(O)c(OCC)c1 (stereo not drawn)	0.62
COCCN1CN=C(NS(=O)(=O)c2ccc(C)cc2)NC1	0.48
COc1ccc(/C(O)=C2\C(=O)C(=O)N(CCCN3CCOCC3)C2c2ccc(OC)cc2)cc1 (stereo not drawn)	0.7
Cc1c(N2C(=O)c3cccc4cccc(c34)C2=O)c(=O)n(-c2ccccc2)n1C	4.4*
O=C1C2C(c3ccccc3)OC3(C(=O)c4ccccc4C3=O)C2C(=O)N1c1cccc(F)c1 (stereo not drawn)	1.1
Cc1cc(OS(=O)(=O)c2ccc(Cl)c(Cl)c2)n(-c2ccccc2)n1	-3.5
COc1ccc(S(=O)(=O)NCCSc2ccccn2)cc1	0.14
CCOc1ccc(N2C(=O)C3C4c5ccccc5C(C)(c5ccccc54)C3C2=O)cc1 (stereo not drawn)	-0.08
COc1ccc(-c2cn3c4ccccc4nc3n2CCCN2CCOCC2)cc1	3.6*
Cc1nn(-c2ccccc2)c2sc(C(=O)Nc3c(C)n(C)n(-c4ccccc4)c3=O)cc12	0.17
O=C(CSc1nnc2c(n1)[nH]c1ccccc12)Nc1nnc(-c2ccccc2)s1	-0.6
Oc1ccc(C2N(Cc3ccccc3)CCN2Cc2ccccc2)cc1	-0.73
CSc1sc(/C(C)=N\O)c2c1/C(=N\O)CC(C)(C)C2	5.6*
SMILES	Dicer processing
O=[N+]([O-])c1ccc(N2CCCCC2)cc1Oc1nc2c(Cl)cc(Cl)cc2s1	-2.3
CCOC(=O)c1c(C)oc2cc(Br)c(OCC)cc12	1
Cc1ncc(S(=O)(=O)C(C)(C)C)c(N)n1	-0.51
COc1ccc2c(c1)c(C(=O)CNc1nc(C)cs1)c(C)n2C	1.6
COc1ccc(C2Nc3ccc(C)cc3-c3cc(C)nn32)cc1 (stereo not drawn)	-1
CCOC(=O)NNC(=S)Nc1ccc(OCc2ccccc2)cc1	-1.2

Bioassay records (PubChem BioAssay)
